Compounds with a hit are over-represented: about 6.3% of the library has one in this group of screens.
Gal4-VP16 FLuc – counter-screen for ROR gamma inhibitors: Gal4-VP16 reporter | Drosophila S2 Gal4-VP16 UAS-luciferase, luminescence, 20 h | Potency, µM (doses to about 53.6 µM), for the others: top-dose activity, negative = inhibition, usual class: inhibitors | hit rate 3.5% among 310,000;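 note: Gal4-VP16 expression switched on by copper sulfate through the metallothionein promoter; % is set by controls: 0 for no effect and ±100 for the full control effect; nearly all actives have a fitted effect of over 50% in size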
ATXN2 expr inh – ATXN2 expression inhibition; HEK-293 ATXN2-luciferase reporter, luminescence, 24 h; Potency, µM (highest dose often 57 µM), for inactives: top-dose activity change, negative = inhibition, actives largely listed as inhibitors; hit rate 0.72% among 360,000; AID 1745845; note: % is set by controls: 0 for no effect and ±100 for the full control effect; nearly all actives have a fitted effect of over 55% in size
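qHTS (up to 57 uM final) was run with 24 h compound exposure of reporter cells at 37 °C. Each well was multiplexed: SteadyGlo luminescence measured ATXN2-luciferase expression after a fluorogenic Gly-Phe-AFC viability readout (25 uM final).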
HepG2 viability – HepG2 cytotoxicity, counter-screen for TGF-b inhibitors. HepG2 CAGA-GFP viability, ATP luminescence, 18 h. Potency, µM (highest dose often 46.1 µM), for the others: at the top dose activity change, negative = cytotoxicity, actives largely listed as cytotoxic. hit rate 0.76% among 410,000
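CellTiter-Glo luminescence gave cytotoxicity after 18 hours at 37 degrees C. The cells were HepG2 CAGA-GFP in 1% FBS DMEM, stimulated with 500 pg/mL TGF-beta after compound addition. %Activity was normalised to no-cell wells (complete cell-killing) and DMSO (no toxicity), and curves were fitted and classified.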
RORg inh – blocks mouse ROR gamma transcriptional activity. P51450. Drosophila S2 Gal4-RORgamma UAS-luciferase reporter, 20 h. Potency, µM (top dose mostly 53.6 µM), inactives show top-dose activity change, negative = inhibition, most hits filed as inhibitors. hit rate 5.4% among 310,000; note: % is set by controls: 0 for no effect and ±100 for the full control effect; nearly all actives have a fitted effect of over 60% in size
Target sequence (P51450 whole entry, looked up, the tested form may be a part): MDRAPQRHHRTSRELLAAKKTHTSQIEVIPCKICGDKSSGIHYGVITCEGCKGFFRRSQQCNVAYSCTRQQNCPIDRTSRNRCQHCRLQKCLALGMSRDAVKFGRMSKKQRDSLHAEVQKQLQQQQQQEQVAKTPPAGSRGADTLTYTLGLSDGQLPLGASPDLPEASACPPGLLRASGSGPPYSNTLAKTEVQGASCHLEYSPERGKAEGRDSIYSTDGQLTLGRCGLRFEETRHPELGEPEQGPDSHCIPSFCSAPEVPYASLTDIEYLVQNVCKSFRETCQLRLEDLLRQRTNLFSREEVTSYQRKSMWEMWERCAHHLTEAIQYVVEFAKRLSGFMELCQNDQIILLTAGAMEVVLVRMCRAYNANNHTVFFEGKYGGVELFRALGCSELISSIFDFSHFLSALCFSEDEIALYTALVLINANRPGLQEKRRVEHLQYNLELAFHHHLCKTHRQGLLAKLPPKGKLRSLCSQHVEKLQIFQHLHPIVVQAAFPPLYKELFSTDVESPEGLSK
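Stable Schneider cell line, Gal4 DNA-binding domain fused to ROR gamma, UAS-luciferase. Cmpd 1 hr RT → CuSO4 700 uM final → 20 hr RT → luciferase reagent 10 min → luminescence.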
ATXN viability – reduces viability in counter-screen for ATXN expression inhibitors. S2 cells (HEK-293 line with an ATXN2-luciferase reporter) viability, CellTiter-Fluor protease fluorescence, 24 h. Potency, µM (titrated, usually from 56.7 µM), actives largely listed as cytotoxic. hit rate 0.49% among 400,000; note: nearly all actives have a fitted effect of over 40% in size
TGFb inhibitor – blocks TGF-b signaling; HepG2 CAGA-GFP TGF-b/SMAD3 reporter, GFP fluorescence, 18 h; TGF-beta stimulated, 500 pg/mL final; hit rate 1.2% among 410,000; Potency, µM (highest dose often 46.1 µM), for inactives: at the highest dose activity, negative = inhibition, hits mostly inhibitors; note: % is set by controls: 0 for no effect and ±100 for the full control effect; nearly all actives have a fitted effect of over 65% in size
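HEPG2 CAGA-GFP, 1000 cells/well; 2 h settle, 37 C; cpd via pin tool; TGF-b 500 pg/mL final; 18 h, 37 C; GFP imaging ex488/em500-530; %Activity normalised to -TGF-b and +DMSO controls; CRC fit, curve class.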
The depositor's hits bear a star; i = inactive; ? = inconclusive; nt = no result given; [ ] = remark or other dose. Calls come from the whole dose curve; as a rule, active = well fitted curve in the direction sought with a large enough effect; inconclusive = small, poorly fitted or top-dose-only effect, or another doubt; inactive = no such curve, though single readings can be large; an effect the other way counts as inactive or inconclusive. Potency is the fitted concentration of half-maximal effect.

SMILES	Gal4-VP16 FLuc	ATXN2 expr inh	HepG2 viability	RORg inh	ATXN viability	TGFb inhibitor
O=C(NC(=S)NCCC1=CCCCC1)c1cccnc1	?	14%	4%	4µM*	i	?
Cc1cccnc1NC(=S)NCCc1ccccc1	10µM*	13%	-21%	2.8µM*	i	?
CCN(CC)C(=O)C1CCCN(c2ncnc3c2cnn3-c2cccc(C)c2)C1 (stereo not drawn)	2%	-28%	-18%	2%	i	-6%
CC(C)(C)n1ncc2c(=O)n(Cc3cccc(F)c3)cnc21	nt	nt	4%	nt	nt	-17%
CCOc1ccc(Nc2c3c(nc4ncnn24)CC(C)CC3)cc1 (stereo not drawn)	-8%	-4%	-12%	-24%	i	0%
S=C(Nc1ccccc1Cl)N(Cc1cccnc1)Cc1ccco1	8%	8%	4%	-17%	i	7%
CCn1cc(C2=NC(C)(C)CO2)c2ccccc21	?	3%	-7%	20µM*	i	1%
O=C(/C=C/c1ccccc1Cl)c1ccccc(=O)c1O	5.6µM*	25µM*	-32%	3.5µM*	?	?
COc1cc(Nc2nc(SCC(=O)c3ccc(Br)cc3)nc3ccccc23)cc(OC)c1	nt	nt	10µM*	nt	nt	?
COc1ccc(C2Nc3ccccc3C(=O)N2Cc2ccco2)cc1 (stereo not drawn)	nt	nt	10%	nt	nt	-4%
C=CCN1C(c2ccc(Br)cc2)=CS/C1=C(\C#N)c1nnc(N2CCOCC2)n1-c1ccccc1	nt	-16%	-18%	nt	i	-10%
CCCn1nnnc1NC(=O)c1ccc2ccccc2c1	1µM*	?	13µM*	1.6µM*	?	-2%
CSc1ccccc1C(=O)OCC(=O)NC1CCCCCCC1	nt	nt	6%	nt	i	8%
Cn1cc(S(=O)(=O)N2CCCC2)cc1C(=O)NCc1ccccc1	5%	-11%	-6%	36%	?	2%
Cc1cccc2c1Sc1ccc(Cl)cc1CC2N1CCNCC1 (stereo not drawn)	nt	?	-156%	nt	16µM*	?
COc1ccc(CNC(=O)C[C@@H]2C[C@H]3c4cc(NC(=O)C5CCC5)ccc4O[C@H]3[C@@H](CO)O2)cc1	nt	5%	-1%	nt	i	15%
Cc1nonc1NC(=O)CSc1nc2ccccc2o1	?	20%	-3%	8.9µM*	i	0%
CC1=C(C(=O)NC2CCCc3c2cnn3-c2cccc(C)c2C)OCCO1 (stereo not drawn)	11µM*	-18%	-25%	?	i	0%
Cc1ccc(-c2csc(=Nc3ccccc3)n2CCCO)cc1	nt	?	-68%	nt	?	7.1µM*
Cc1cnc2ccc3ccccc3c2c1C	nt	nt	-2%	nt	nt	-17%
C/C(CC(=O)NC(C)(C)C)=N\NC(N)=S	?	-8%	-38%	11µM*	i	-22%
O=C(CC1SC2=NCCN2C1=O)Nc1ccccc1 (stereo not drawn)	-9%	15%	-22%	43%	i	0%
CCN1C[C@@H]2[C@@H]3C(=O)N(Cc4ccccc4)C(=O)[C@@H]3[C@](Cc3ccccc3)(C1=O)N2C(=O)c1ccc(Cl)cc1	nt	-4%	-3%	nt	i	5%
CCOC(=O)[C@]12CCC=C1N(Cc1ccc(Cl)cc1Cl)C(=O)[C@H](CC(=O)NCc1cccc(C(F)(F)F)c1)C2	nt	-37%	nt	nt	?	nt
COc1ccc(/C=C/C(=O)NC(=S)NNC(=O)[C@H]2C[C@@H]2c2ccccc2)cc1OC	-9%	-7%	-4%	-41%	i	-2%
SMILES	Gal4-VP16 FLuc	ATXN2 expr inh	HepG2 viability	RORg inh	ATXN viability	TGFb inhibitor
Cc1ccc(-n2c(Cc3cccc4ccccc34)n[nH]c2=S)c(C)c1	?	-12%	-64%	1.1µM*	i	-25%
COc1ccccc1NC(=O)c1oc2ccccc2c1NC(=O)c1ccc(S(=O)(=O)N(C)C)cc1	nt	12%	-25%	nt	i	-1%
COc1cc(OC)c(NC(=O)c2nnn(Cc3ccc(C)cc3)c2N)cc1Cl	nt	-28%	-17%	nt	i	-29%
CCOC(=O)c1ccc(N2C(=O)C=CC2=O)cc1	7.1µM*	?	-106%	10%	nt	?
CCOC(=O)c1c(C)n(-c2ccccc2)c2ccc(OC(=O)c3ccccc3NC(=O)C(C)(C)C)cc12	nt	?	22µM*	nt	25µM*	?
Cc1nc(SC2CC(=O)N(c3ccccc3)C2=O)n[nH]1 (stereo not drawn)	4.5µM*	?	0%	4.5µM*	i	-9%
CCOCCn1c(COc2ccc(C)cc2)nc2ccccc21	5%	47%	-18%	?	i	-25%
O=C(N/N=C/c1ccc(N2CCOCC2)o1)c1ccccc1[N+](=O)[O-]	?	15%	-10%	13µM*	i	0%
CCOC(=O)c1ccc(NC(=O)C2CC2)cc1	7%	22%	2%	26%[10 µM]	i	35%
COc1cc(CNCCc2ccc(S(N)(=O)=O)cc2)ccc1OCc1ccc(Cl)cc1	-13%	18µM*	-109%	-42%	22µM*	?
COC(=O)CNC(=O)c1cnn(-c2ncc3c(n2)-c2ccccc2CCC3)c1C1CC1	nt	nt	nt	nt	i	nt
O=C(c1ccccc1)C(CCC(CN1CCOCC1)C(=O)c1ccccc1)CN1CCOCC1 (stereo not drawn)	7.9µM*	22µM*	-104%	?	nt	?
CCOc1ccccc1CNC(=O)Cn1nc(C)c2c(C)n(-c3ccc(C)cc3)nc2c1=O	?	nt	-44%	?	?	5µM*
O=C(/C=C/c1ccc(Cl)cc1)c1cccnc1	20µM*	?	-32%	?	?	?
CCCC1=Nc2cc(C(=O)NCCCN3CCN(C)CC3)ccc2Sc2ccccc21	2%	nt	-63%	-24%	?	-4%
Cc1nc(SCc2nc3ccccc3[nH]2)c2oc3ccc(Br)cc3c2n1	nt	-5%	-6%	nt	i	-11%
CCCCCCN1C[C@@H](n2cc(-c3ccc(F)cc3)nn2)[C@H](O)C[C@@H]1c1ccc(Cl)cc1	nt	?	-112%	nt	18µM*	?
Cc1cc(N2CCN(c3nc4ccccc4s3)CC2)n2ncnc2n1	11µM*	?	-29%	?	i	2%

Compound activity (PubChem)
